# Compound activity deposited in PubChem BioAssay by SRMLSC.
# Sampled rows, rich in hits. Any-hit rate of the full collection: about 6.8%.
# DPM-DC inhibit = S. pneumoniae DPM-DC inhibitors, primary screen, biochemical, PK/LDH-coupled NADH fluorescence; actives 0.49% (n = 65,000); AID 556, 2006; calls only at 10 µM; purified DPM-DC; diphosphomevalonate decarboxylase (Streptococcus pneumoniae D39);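 active = the 320 compounds with the highest percent inhibition in the single-dose primary screen, excluding strongly autofluorescent ones, cut at about 32% in these data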;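 note: kinetic rate of NADH fluorescence loss reporting ADP formed by the decarboxylase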
# NADH coupling = inhibitors of PK/LDH coupling enzymes, profiling panel, artefact control, biochemical, MLSMR library; coupled PK/LDH NADH assays, four targets; actives 0.02% (n = 65,000); IC50, µM (highest dose often 10 µM), for inactives: at the top dose inhibition; AID 774, 2007;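 active = single-dose screening hits from any of four coupled enzyme assays that gave an IC50 when retested across doses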;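 note: the DPM-DC format reads NADH fluorescence rather than 340 nm absorbance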
# MK inhibit = S. pneumoniae MK inhibitors, primary screen, biochemical, PK/LDH-coupled NADH absorbance; mevalonate kinase [Streptococcus pneumoniae D39]; purified MK, PK/LDH-coupled NADH absorbance 340 nm; inhibition, % at 10 µM; actives 0.48% (n = 65,000);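 active = ranked among the strongest by inhibition in the single 10 µM screen, a fixed top-ranked set picked for dose follow-up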
# PMK inhibit = S. pneumoniae PMK inhibitors, primary screen, biochemical, mevalonate pathway, pilot trial included; phosphomevalonate kinase (Streptococcus pneumoniae D39); purified PMK, PK/LDH-coupled NADH absorbance 340 nm; inhibition, % at 10 µM; actives 0.49% (n = 65,000);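 active = top-ranked compounds by inhibition in the single 10 µM screen, taking a fixed number of the strongest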;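 note: 0% = full reaction with DMSO carrier and 100% = background rate without enzyme reaction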
# Autofluor 339 = intrinsic fluorescence of library compounds, ex339/em460 – biochemical, MLSMR library, data from DPM-DC assay, artefact control, profiling panel; compound autofluorescence, ex339/em460 nm, NADH buffer; active compounds read high; 1 = no-compound wells, NADH background; fluorescence fold increase at 10 µM; actives 5.5% (n = 65,000);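 active = at 10 µM, mean starting fluorescence two-fold or more over control wells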;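 note: signal is the first read of a kinetic run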
# A340 absorber = compound light absorbance at 340 nm, profiling panel, artefact control, biochemical, MLSMR library, data from PS, PMK, MK assays | compound absorbance at 340 nm, fold over control | fold change at 10 µM | 65,000 tested, under 10 active;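 active = at 10 µM dose, initial 340 nm absorbance at least 2 fold that of control wells; inactive = change under 2 fold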;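 note: initial absorbance extrapolated from kinetic A340 decline of NADH oxidation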
# * marks the source's active call; other numbers are inactive results; i = inactive; . = no result shown; + = active, no number.
SMILES,DPM-DC inhibit,NADH coupling,MK inhibit,PMK inhibit,Autofluor 339,A340 absorber
O=c1[nH]c(NCc2ccco2)nnc1Cc1ccccc1Cl,i,1%,11,0,1.1,1
c1cc(CSc2nnc(-c3ccc4c(c3)OCO4)o2)ccn1,i,7%,6,13,1,1
CN(C)C=Nc1ncc2c3ccccc3n(CCN(C)C)c2c1C#N,i,16%,10,16,2.3*,1.2
CCS(=O)(=O)N1CCN(C(C)CCc2ccccc2)CC1 (configuration not stated),i,15%,42*,2,1.1,1.1
COc1ccc(OC)c(-c2cc(C(=O)Nc3cc(C)n(Cc4ccc(Cl)cc4)n3)no2)c1,i,6%,0,18,3.8*,1
CC(C)c1nnc(NC(=O)c2c(O)c3cccc4c3n(c2=O)CC4)s1,i,4%,1,10,1.6,1.1
CCOC(=O)c1ccccc1NC1c2ccccc2C(=O)N1C1CCN(C(=O)OCC)CC1 (configuration not stated),.,1%,5,0,2.4*,0.99
COc1cc(OC)c(C2C(C(=O)N3CCOCC3)=C(C)NC3=C2C(=O)CC(C)(C)C3)cc1OC (configuration not stated),i,4%,6,0,1.2,1.1
CCCN1CC=C2C(C#N)=C(N)C(C#N)(C#N)C(c3cccc(OC)c3OC)C2C1 (configuration not stated),i,4%,0,12,2.2*,1
Oc1oc(-c2ccco2)nc1C=Nc1ccccc1,i,4%,6,5,1,1.1
COc1ccc(-c2cc(-c3cccs3)c(C#N)c(SCC(=O)NCc3ccco3)n2)cc1,i,10%,8,4,2.5*,1
COc1cccc(N2CCN(C3CC(=O)N(c4ccc(C)c(Cl)c4)C3=O)CC2)c1 (configuration not stated),i,18%,40*,11,1,1
CC(=O)n1cc(Nc2ccccc2C(=O)O)c2ccccc21,.,3%,3,2,2.2*,1.1
CCOC(=O)C(C(=O)Nc1nccs1)C1CCCCC1 (configuration not stated),i,0%,1,0,1.1,1
OCCNc1ncnc2c1c(-c1ccccc1)c(-c1ccccc1)n2Cc1ccco1,+,6%,0,5,1.4,0.99
COc1cccc(C2c3c(oc4ccccc4c3=O)C(=O)N2CCCN2CCOCC2)c1 (configuration not stated),i,7%,9,12,1.1,1
Cc1ccc(C2C=C(c3ccccc3OC(F)F)Nc3ncnn32)cc1 (configuration not stated),i,12%,13,14,2.1*,1
COc1ccccc1NC(=O)c1ccc(Br)o1,i,3%,0,3,1,1.1
COc1ccc(NC(=O)N(CCCN(C)C)Cc2cc3cc(OC)ccc3[nH]c2=O)cc1,i,8%,7,16,1.8,1.1
N#Cc1nc(-c2cccs2)oc1NCCN1CCOCC1,.,4%,0,7,2.4*,1.1
N#Cc1ccc(CN2CCN(C(=O)c3ccccc3)CC2)c(Cl)c1,i,5%,6,9,1,1
Cn1cc(C(=O)NCCc2ccccc2)c(=O)c2cc(S(=O)(=O)N3CCOCC3)ccc21,i,4%,4,7,1.1,1
CCOC(=O)C1=C(C)Nc2nc(SC)nn2C1c1ccc(C(=O)OC)cc1 (configuration not stated),i,3%,2,6,1.2,1
CCCn1c(C)cc(=O)c2cc(NC(=O)c3ccccn3)ccc21,i,9%,11,15,1.1,0.98
Cc1ccc2[nH]c3c(=O)n(CCCN4CCOCC4)cnc3c2c1,i,12%,10,0,2.7*,1.1
SMILES,DPM-DC inhibit,NADH coupling,MK inhibit,PMK inhibit,Autofluor 339,A340 absorber
CCOC(=O)N1CCC(NC(=O)c2ccc(CNS(=O)(=O)c3ccc(F)cc3)cc2)CC1,i,4%,5,8,1.1,0.97
O=C1CCCc2nc(N3CCc4ccccc43)ncc21,i,11%,10,18,1.9,1.2
CCOC(=O)c1[nH]c2ccc(OCC)cc2c1NC(=O)CN1CCN(c2ccccn2)CC1,.,8%,1,15,3.9*,1.1
CCCCc1cc(=O)oc2c(CN3CCCC3)c(O)c(Cl)cc12,.,3%,1,7,3*,1
COc1cc(C2C(C#N)=C(C)NC3=C2C(=O)CC(C)(C)C3)ccc1OCCO (configuration not stated),i,5%,4,12,1.3,1.1
CN1CCN(S(=O)(=O)c2ccc(-c3ccccc3)cc2)CC1,i,4%,5,3,1.1,1.1
Cc1nn(-c2ccccn2)c2c1-c1nc(N)ncc1CC2,.,4%,0,7,3.6*,1
CCN(Cc1ccccc1)S(=O)(=O)c1nc2nc(C)c(C)c(C)n2n1,i,8%,13,12,1,0.94
CCCc1cc(=O)oc2cc3oc(C)c(C)c3cc12,i,2%,0,6,1.5,1
O=C(CN1C(=O)C2C3C=CC(C3)C2C1=O)Nc1ccc2nccnc2c1 (configuration not stated),.,10%,9,10,2.1*,1.1
CC(C)n1c(-c2ccc(N(C)C)cc2)nc2ccccc21,.,9%,9,9,3.8*,1
Cc1oc(-c2ccccc2F)nc1CS(=O)(=O)CC(=O)NCCN(C)C1CCCCC1,i,0%,0,1,1,1.1
CN(Cc1c(O)ccc2c1oc(=O)c1ccccc12)C1CCCCC1,i,8.8µM*,50*,18,1.2,1.1
O=C(NCc1ccco1)c1cnc2n(c1=O)CCS2,i,3%,1,3,1,1
CCN(CC)C(=O)C1CCN(Cc2ccc(Br)cc2)CC1,i,8%,0,6,2.7*,1.1
C=C(Cl)COc1ccc2c(C)cc(=O)oc2c1,i,7%,11,6,1.7,1
CCOC(=O)N1CCN(c2cc(=O)n(Cc3ccc(F)cc3)c(=O)[nH]2)CC1,i,3%,5,3,1.1,0.97
COC(=O)Sc1nnc(-c2ccc(Br)cc2)o1,+,20µM*,5,16,1.5,1.1
Cc1onc(-c2ccccc2Cl)c1C(=O)N1CCN=C1SCc1cccnc1,i,8%,7,16,1,1
CC(O)COc1ccc(/C(=N/O)c2ccccc2)cc1 (configuration not stated),+,22%,18,0,1,1
